Only some compounds are listed: those with a hit (about 12% of all), similar ones and a draw of the others.
SARS PLpro yeast: qHTS of Yeast-based Assay for SARS-CoV PLP | S. cerevisiae expressing SARS-CoV PLpro, growth rescue | hit rate 0.19% among 330,000 | Potency, µM (titrated, usually from 32.9 µM), actives largely listed as activators; calls by dose curve; further: nearly all actives have a fitted effect of over 55% in size
Pf growth 96h: Primary qHTS for delayed death inhibitors of the malarial parasite plastid, 96 hour incubation | P. falciparum luciferase reporter growth, 96 h | Potency, µM (series often up to 28.7 µM), usual class: inhibitors | hit rate 6.9% among 320,000 | AID 504834, 2011
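Delayed-death screen, second-generation endpoint: infected erythrocytes, 2% hematocrit, 0.05% parasitemia final; 96 hours at 37 C, 5% CO2; luciferase detection reagent; luminescence decrease equals reduced growth.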
Sm TGR block: qHTS Assay for the Inhibitors of Schistosoma Mansoni Peroxiredoxins; Schistosoma mansoni thioredoxin glutathione reductase (TGR), Q962Y6; purified TGR, DTNB reduction, TNB absorbance 405 nm; Potency, µM (series often up to 114 µM), most hits filed as inhibitors; hit rate 3% among 360,000; further: nearly all actives have a fitted effect of over 60% in size
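TGR 20 nM + NADPH 100 uM (dispensed conc.), cpd preinc 15 min RT; start with NADPH (500 uM addition) then DTNB (15 mM addition). Kinetic TNB absorbance, 405 nm filter. Four-parameter Hill fit across titration.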
Pf growth 48h: Primary qHTS for delayed death inhibitors of the malarial parasite plastid, 48 hour incubation. hit rate 5.9% among 310,000. AID 504832, 2011. Potency, µM (titrated, usually from 28.7 µM), hits mostly inhibitors. P. falciparum luciferase growth in erythrocytes, 48 h
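Cell-based growth assay: transgenic P. falciparum expressing firefly luciferase, cultured in red cells within RPMI 1640 containing 0.5% w/v Albumax, 24 mM bicarbonate and gentamycin. A drop in luciferase activity indicates inhibition.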
Large screens that a line does not name were inactive. Unless noted, the call rests on the fitted dose curve; in most records, active means well fitted curve in the direction sought with a large enough effect; inconclusive means small, poorly fitted or top-dose-only effect, or another doubt; inactive means no such curve, though single readings can be large; an effect the other way counts as inactive or inconclusive.

COCCNc1cc(C)nc2c(-c3ccccc3OC)c(C)nn12	Pf growth 96h 2.3µM
CCCN1CNC(=S)N(c2ccc(C(=O)OCC)cc2)C1	none
CCOc1ccccc1NC(=O)c1c(NC(=O)Cc2ccc(OC)cc2)sc2c1CCC2	none (no result: SARS PLpro yeast, Pf growth 96h, Pf growth 48h)
O=C(NC(=S)NC1CCS(=O)(=O)C1)c1ccccc1Br (stereo unspecified)	Pf growth 96h 5.9µM
COc1ccc(CCNC(=O)c2cc(CC(C)C)on2)cc1OC	Pf growth 96h 7.4µM (no result: Pf growth 48h)
O=C(CN(Cc1ccco1)C(=O)Cn1nnc(-c2cccs2)n1)NCc1ccccc1	Pf growth 96h inconclusive, Sm TGR block 17.8µM
Cc1ccc(S(=O)(=O)N2CCN(C(=O)C3CCN(C(=O)c4ccc(F)cc4)CC3)CC2)c(C)c1	Pf growth 96h inconclusive, Pf growth 48h 13µM
O=c1c2ccccc2n(Cc2ccc(F)cc2)c(=O)n1C1CCCC1	Pf growth 96h 13µM, Pf growth 48h inconclusive
CN(C1=C(N2CCOCC2)C(=O)c2ccccc2C1=O)c1ccccc1	Sm TGR block 25.1µM, Pf growth 48h inconclusive
O=C(Nc1ccnn1C1CCN(CCCc2ccccc2)CC1)c1ccccc1Cl	SARS PLpro yeast inconclusive, Pf growth 96h inconclusive
CCN(Cc1cc2cc(OC)ccc2[nH]c1=O)C(=O)c1ccncc1	Pf growth 96h 9.3µM
CCOc1ccc2c(C)nc(NC3=NC(C)(C)C=C(C)N3)nc2c1	Pf growth 96h 11.7µM, Pf growth 48h 10.4µM
CCc1c(C)sc(NC(=O)OC)c1C(N)=O	Pf growth 96h 4.1µM
C/C=C\C=C\C(=O)Nc1cccc(C2=NOC3(C2)C[C@@H](C(N)=O)N(C(=O)C(c2ccccc2)c2ccccc2)C3)c1 (stereo partly specified)	Pf growth 96h inconclusive, Sm TGR block 1.8µM, Pf growth 48h inconclusive
COc1ccc(C2CC(=O)N(CC(=O)NCC3CCCO3)c3ccccc3S2)cc1 (stereo unspecified)	none
Cn1c(=O)c2c(nc(NCc3ccco3)n2C/C=C/c2ccccc2)n(C)c1=O	Pf growth 96h 9.28µM, Pf growth 48h 8.28µM
CNC(=S)N(Cc1ccco1)Cc1cc2cc(OC)ccc2[nH]c1=O	Pf growth 48h 2.6µM
CC1(OC(=O)CCc2ccccc2)C(=O)C=C2C=C(c3ccc(C#N)cc3)N(Cc3ccccc3)C=C2C1=O (stereo unspecified)	Pf growth 96h inconclusive, Sm TGR block inconclusive, Pf growth 48h inconclusive
COc1cccc(N2CCN(C(=O)c3ccc(Cn4c(=O)[nH]c5cc(OC)c(OC)cc5c4=O)cc3)CC2)c1	none (no result: SARS PLpro yeast, Pf growth 96h, Pf growth 48h)
Fc1cccc2sc(Nc3nnc(-c4ccco4)o3)nc12	Sm TGR block 40µM
CCOC(=O)N1CCN(C(=O)C2CCN(S(=O)(=O)c3c(C)cc(C)cc3C)CC2)CC1	Pf growth 96h inconclusive (no result: Pf growth 48h)
CC(C)C(c1nnnn1C1CCCC1)N1CCCCC1 (stereo unspecified)	Pf growth 96h 15µM (no result: Pf growth 48h)
NC(=O)N/N=C/c1cn(-c2ccccc2)nc1-c1ccccc1	Pf growth 96h inconclusive
COc1ccc2c(c1)c(/C=C/c1cc[n+](C)cc1)cn2C	Pf growth 96h 0.37µM, Pf growth 48h 1.2µM
O=C1CS/C(=N/N=C/c2ccccc2)N1c1ccc(O)cc1	Pf growth 96h 1.7µM
COCC(=O)N(C)C[C@H]1N[C@@](C)(C(=O)OC)[C@H]2C(=O)N(Cc3ccccc3)C(=O)[C@@H]12	none (no result: Pf growth 96h, Sm TGR block, Pf growth 48h)
CCC(=O)N/N=C/c1ccc(-c2ccc([N+](=O)[O-])cc2)o1	Pf growth 96h 10.4µM
Cc1ccc(NC(=O)C(CC(C)C)N2Cc3ccccc3C2=O)cc1F (stereo unspecified)	none (no result: SARS PLpro yeast, Pf growth 96h, Pf growth 48h)
O=C(COc1ccc2ccccc2c1)Nc1ccc(S(=O)(=O)N2CCCCCC2)cc1	Pf growth 96h inconclusive, Pf growth 48h 12µM
O=C(Cn1ncn2c(cc3sccc32)c1=O)NC1CCCC1	Pf growth 96h 8.3µM
CCc1cccc(NC(=O)C2Cc3ccccc3N2C(=O)c2ccccc2)c1 (stereo unspecified)	none (no result: SARS PLpro yeast, Pf growth 96h, Pf growth 48h)
CCC(C)NC(=O)c1cc2c(Cl)nc3ccc(C)cc3c2s1 (stereo unspecified)	none (no result: SARS PLpro yeast, Pf growth 96h, Pf growth 48h)
COc1cc(/C=N/NC(=O)/C(=C\c2ccc([N+](=O)[O-])cc2)NC(=O)c2ccccc2)cc(OC)c1O	none (no result: Pf growth 96h, Pf growth 48h)
COc1ccc(C(=O)CN2C(=O)NC3(CCCc4ccccc43)C2=O)cc1OC (stereo unspecified)	Pf growth 96h 1.3µM, Pf growth 48h 8.3µM
CCOc1ccc(S(=O)(=O)N2CCCCC2)cc1NC(=O)C1COc2ccccc2O1 (stereo unspecified)	Pf growth 96h inconclusive, Pf growth 48h 6.6µM
C/C(=N\NC(=O)c1c[nH]c2ccccc12)c1ccc2c(c1)OCO2	Pf growth 96h 5.9µM, Pf growth 48h inconclusive
CCOc1ccc(CN2C(=O)c3ccccc3Sc3ccc(C(=O)NC4CCC(C)CC4)cc32)cc1 (stereo unspecified)	none (no result: SARS PLpro yeast, Pf growth 96h, Pf growth 48h)
CC(=O)N1CCc2cc(CNS(=O)(=O)c3cccs3)ccc21	none (no result: SARS PLpro yeast, Pf growth 96h, Pf growth 48h)
COc1cc(CN2CCN(Cc3ccc(C)cc3)C(CCO)C2)ccc1O (stereo unspecified)	Pf growth 96h inconclusive, Sm TGR block inconclusive
O=C(CNC(=S)N(Cc1ccccc1)Cc1cccnc1)NC1CCCCC1	Pf growth 96h 9.3µM, Pf growth 48h inconclusive
COc1ccccc1[C@@]1(C)ON(c2ccccc2C(F)(F)F)C1=O	Pf growth 96h 1.04µM, Pf growth 48h 1.47µM
Cc1ccc2cc(CN(CCCO)S(=O)(=O)c3cccc4nsnc34)c(=O)[nH]c2c1	Pf growth 96h 4.15µM (no result: Pf growth 48h)
O=C(Nc1ccc2c(c1)OCCO2)c1cc2sccc2n1Cc1ccccc1	Pf growth 96h inconclusive, Pf growth 48h inconclusive
O=C(CCl)Nc1cccc(-c2cnc3ccccc3n2)c1	SARS PLpro yeast inconclusive, Sm TGR block inconclusive, Pf growth 48h 1µM (no result: Pf growth 96h)
CN1C(=O)Cc2cc(S(=O)(=O)Nc3ccc(N4CCOCC4)cc3)ccc21	none
CC(=O)N1c2ccc(S(=O)(=O)NCCC(=O)Nc3ccc(C)cc3Br)cc2CC1C (stereo unspecified)	none (no result: SARS PLpro yeast, Pf growth 96h, Pf growth 48h)
Cc1ccc(S(=O)(=O)NCCOC(=O)Nc2sc(=S)n(C)c2C)cc1	Sm TGR block 11µM (no result: Pf growth 48h)
CC(=O)Nc1ccc(C(=O)CSc2ncn(-c3ccccc3)n2)cc1	Pf growth 96h 13.1µM
Cc1ccc(CNC(=O)c2cnn3c(C)c(Cc4c(F)cccc4Cl)c(C)nc23)cc1	none (no result: SARS PLpro yeast, Pf growth 96h, Pf growth 48h)
Oc1ccc2ccccc2c1C=Nc1ccccc1Br	none
CCOC(=O)C1=C(CSc2nc(-c3ccncc3)ccc2C#N)OC(N)=C(C#N)C1c1ccc(OC)cc1 (stereo unspecified)	Pf growth 96h inconclusive (no result: Pf growth 48h)
COc1cccc(NC(=O)C2CCN(S(=O)(=O)c3ccc4[nH]c(=O)ccc4c3)CC2)c1	Pf growth 96h 9.3µM, Pf growth 48h inconclusive

Compound activity from PubChem.
